# Measured values as given in the supplement of paper PMC6555819.
# Assays:
# Assay in all cases: PBM binding z-score (relative to random genomic background probes); higher = stronger binding; sequences stand for … in GC…GCGATTGACAGCGTAGAATGAAGG
# [1] = test system: RARb homodimer (NR concentration 270 nM)
# Outline: (§1)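 Custom Agilent 4×180K protein-binding microarrays carried double-stranded probes. Their 34-nt variable regions held direct-repeat seeds, single-nucleotide variants, half-site ablations and random human genomic background sequences. Arrays were incubated 1 h with ligand-free nuclear receptor dimers in PBS pH 7.4, 2% milk, 0.02% Triton X-100, 1 mM DTT, 0.2 mg/mL BSA and 0.4 mg/ml salmon testes DNA. Antibodies against each partner (one per run) detected binding, and scanned fluorescence was regression-normalized. Binding z-scores use random background probes as reference.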
# [2] = test system: RARg:RXRa (NR concentration 270 nM, RXRa partner concentration 90 nM)
# Outline: as §1
# [3] = test system: RARg homodimer (NR concentration 270 nM)
# Outline: as §1
# [4] = test system: RXRa DBDmut IVT, anti-RXR (DBD mutation: RXRa K156A/R161A, NR concentration 90 nM)
# Outline: as §1
# [5] = test system: RXRa homodimer (NR concentration 180 nM)
# Outline: as §1
# [6] = test system: THRa:RXRa (NR concentration 90 nM, RXRa partner concentration 90 nM)
# Outline: as §1
# [7] = test system: THRa homodimer (NR concentration 90 nM)
# Outline: as §1
# [8] = test system: VDR homodimer (NR concentration 270 nM)
# Outline: as §1
Sequence,PBM binding z-score [1],PBM binding z-score [2],PBM binding z-score [3],PBM binding z-score [4],PBM binding z-score [5],PBM binding z-score [6],PBM binding z-score [7],PBM binding z-score [8]
TCTGACAGGTGAAGGTAACTCAGGTACGCAGTCG,0.819,0.644,0.639,0.827,0.901,1.5,0.158,0.222
TCTTGTAGATCAATAGAGGTTAACAAAGTGCGCT,1.38,1.11,0.826,0.564,1.68,2.62,-0.415,0.462
TCTTGTACATCAAGCAGGTTAAGAAAGCCTGAGT,0.323,0.395,0.0243,0.896,0.677,0.334,-0.0584,0.438
CAAACTAGGACAAGGTCAAAGTCGGTTTGTGCCA,3.66,4.2,3.68,2.27,4.36,3.84,2.86,3.88
CCTTACGGGTCACTCCAGGTTATAGAATCGGAGT,3.06,4.57,4.54,1.91,4.61,5.18,0.576,1.39
TCTTGTAGATCAAGAAGGTTAAGAAAGCCTGAGT,0.784,0.407,0.315,0.387,0.863,0.451,-0.553,0.21
CCGACTGGGGCACAAGGTTACCATAAGCCAGCCC,1.59,1.46,1.12,-0.589,0.82,1.37,0.35,-0.201
CCTAGCAGGCCAGGGTAACTCAAGCATTTCGCTT,-0.537,-0.456,-0.357,-0.541,-0.455,-0.054,-0.445,-0.329
CCTTACGGGTCACGAGGTTATAGCACGACGAGCG,4.07,6.25,5.47,1.53,6.87,3.69,1.09,2.03
ATATGTAGGTTCTCGGGTCATTCAGTTTGCGCAT,2.61,2.47,1.7,2.28,2.88,3.46,3.29,4.65
TGGCCTAGGTCATTCAGGGGCCAGTATAGAAAGC,3.18,6.37,5.07,1.39,3.29,3.47,0.314,1.37
ATCGAAAGGTCCTGAGGTGAGTATACAGAAAGGC,1.02,1.36,0.977,-0.513,1,1.98,0.778,-0.0485
GCTAGCAGCCCATTTGGGTCACTCAATGACGGGC,1.07,0.319,0.556,-0.892,0.587,1.24,0.119,-0.375
TCGAGTAGGATACCAATGGGGCATTCAGCTTTCT,-0.451,-0.58,-0.482,0.0326,-0.263,-1.38,-1.03,-1.09
CCTACTGGGCCAAAATGGTCATTGATGCCGATAA,0.177,0.104,0.0823,-0.811,-0.05,-0.37,-0.637,-0.747
TTACCAAGGTGAAATGTCGTTGATGCACGCCTTG,0.644,0.864,0.648,0.115,1.16,1.82,0.71,-0.183
TCTCGGAGGACACGAAGGTCTGAGCTTTCCAGAG,0.657,0.331,1.01,0.323,-0.0356,1.12,0.262,-0.384
TCATATCGGTAAATGCTAGGTGAAAGTCCGATCT,0.513,-0.0615,0.173,1.14,0.375,0.889,0.553,0.0162
CCTACTGGGCCATTCAGAGATCATTGATCATATG,-0.395,-0.116,0.345,-0.0997,-0.144,-0.209,-0.607,-0.171

Sequence,PBM binding z-score [1],PBM binding z-score [2],PBM binding z-score [3],PBM binding z-score [4],PBM binding z-score [5],PBM binding z-score [6],PBM binding z-score [7],PBM binding z-score [8]
CCTGACAGGTGAGAAGGTAACTCAGCCTCGATTA,0.33,0.701,0.393,-0.0911,0.509,0.346,-0.0701,-0.656
ACTAGCAGGCCAAGGGTCACCCAAGATTAGTCCG,3.96,4.79,4.32,0.27,4.91,3,0.576,0.895
AGAATGAGGTTATTAAGAGCAGGGAATTGCGGTC,1.16,1.1,0.698,2.01,1.48,2.14,0.798,1.21
CTCGAAAGGCCGGTTGAGGTGAGTATACGGATAA,0.451,0.273,0.383,-0.239,-0.037,3.54,0.438,-0.821
ATCGAAAGGTCGAGGTGAATATAGAGAAAGGGAA,2.88,4.52,4.51,0.922,4.65,2.95,0.862,0.0536
CCTTACGGGTCAAGGTTATAACACGGGTGGTACG,3.35,5.02,4.89,1.1,5.42,3.06,0.539,1.41
TTACCAAGGTGAAGGACGTTGATCCCTCTGTAGA,0.644,0.43,0.524,-0.216,0.672,1.66,0.562,-0.106
GTAACGAGGGCAAAGTTGATAGCATCTGTCGACG,1.38,1.97,1.78,2.73,2.08,1.41,-0.0253,1.7
CAAACTAGGTCATGAAAGGTCAAAGTCGAATGAC,5.55,7.46,7.78,2.45,7.87,5.19,2.21,4.05
CGTCAAAGTTCAAGTAAGGTAACGTAAAGCACGC,4.18,5.63,6.15,4.54,4.68,5.33,1.95,3.69
GCTGCTAGGTCAGGTTTGTCAGCTAACGGGTACG,2.21,2.03,2.94,0.952,0.681,1.48,0.489,0.755
ATCTCTAGGTAAAGATAGTGCAGTGAATGCAAAT,-0.372,0.0561,0.36,-0.368,0.254,0.223,-0.337,-0.144
TCTAGTTGGTCAAAGGTCACAGACTCGAAATGCG,5.18,7.34,6.39,1.36,8.58,4.16,1.98,2.22
TCTAGTAGTTGATTAGGGCAACCGAAACAGCGGA,0.439,0.0761,-0.0123,0.339,0.492,0.48,-0.325,-0.315
GCAGCCAGGTGAAACGCAGGTAACTCAGGGTGGC,-0.292,0.262,-0.109,-0.94,0.157,1.68,-0.396,-0.939
TCGTATAGGTAATACAGGTGAAAGTCGGCATCTA,0.603,0.62,0.295,1.08,0.949,1.15,0.259,0.57
TATACAGGGTCAAAGGCCAGAGTCCGAATGTCGA,3.69,5.63,4.75,2.69,6.54,3.62,0.963,2.67
TTACCAATGTGAGCTGAGGTCGTTGATCCAACTC,0.861,0.247,-0.299,0.122,0.752,3.25,1.54,2.7
ATCTCTAGGTAATCAAGTTCAGTGAATGCCGAAC,1.24,0.838,0.72,0.825,0.439,1.26,0.487,2.59

Sequence,PBM binding z-score [1],PBM binding z-score [2],PBM binding z-score [3],PBM binding z-score [4],PBM binding z-score [5],PBM binding z-score [6],PBM binding z-score [7],PBM binding z-score [8]
ATCTCTAGGTAACAGTTCAGTGAATCCCGAGGAT,0.815,0.757,0.845,0.0711,0.513,0.831,0.517,0.915
AGAATGACGTTACCAAAGATCAGGGAAACGCTTG,-0.559,0.085,0.256,-0.636,0.0989,-0.427,-0.611,0.0201
GATACAGGGTCAGCTAGAGGCAAGAGTATGGAAA,2.77,4.72,4.64,0.963,4.52,2.8,0.438,0.394
CGTCCGAGGTCAGAGAGGTCAGTGAATGCCGAGT,5.44,6.94,7.68,3.68,6.87,4.59,3,6.58
TCATATAGGTAAAGGTTAAAGTCGAACGATATGA,2,2.68,2.28,1.27,3.91,1.81,-0.146,0.675
TCTTGTAGATCAGCAGGTTAAAAAAGCTGGCCAA,0.0977,-0.388,-0.402,0.516,0.184,0.165,-0.53,-0.268
TCATATATGTAATACAGGTGAAAGTCGGCATCTA,0.413,0.595,0.586,1.59,1.13,0.578,0.0633,0.192
GCTGCTAGGTCAACTGATGGTCGGCTAAAGCTCG,3.67,4.74,5.56,1.82,2.91,3.09,0.97,0.148
TGTCAAAGTACAAAGGTAACGTAAGTATCCACAC,1.01,1.41,1.32,0.417,0.984,1.33,-0.416,0.229
TCTTGTAGATCAATAGAGTTTAAGAAAGTGCGCT,0.231,0.0376,0.187,0.774,0.274,0.289,-0.976,0.914
TCTAGTTGGTCAAAGCTCACACACTCGAAATGCG,0.587,0.584,0.77,1.37,0.769,0.0893,0.269,0.0543
AGAATGAGATTATACGTAGATCAGGGAAGAAAGT,-0.466,0.0162,0.288,-0.678,-0.166,-0.438,-0.705,0.0852
TCAGATAGGTAATACAGGTGAAAGTCGGCATCTA,0.54,0.562,0.364,1.27,1.03,0.795,0.181,0.187
CCTATTAGTTGACCATAAGGGCAGCCGAAGCTCG,1.55,0.749,0.64,0.252,0.392,1.36,0.892,0.242
CGAACTAGGTCAGAACAGGACAGTGAAGGATGAT,1.92,2.45,3.34,0.418,1.23,3.41,0.173,-0.0967
CCTACTGGGCCAATGGTCATTGATTCCAATGCTC,0.0691,-0.0352,0.182,-0.608,-0.164,-0.527,-0.561,-0.711
TGAATGAGTTTATAAGATCAGGGAACGTTGCAAA,-0.48,0.181,0.344,3,0.0895,0.0488,-0.207,2.37
CTCGAAAGGTCGTGCACAGGTGAGTATACCAAAC,3.18,5.89,4.46,2.16,5.32,3.21,0.254,1.42
CCTTCTGGGCCATCAGGTCATTGATATCAACGTT,2.61,2.3,2.36,0.59,1.46,3.19,2.98,1.83
